Screening data: PubChem, National Center for Advancing Translational Sciences (NCATS)
Hits are enriched below; roughly 6.1% of the tested compounds scored in any of these assays.
ATXN2 expr inh – reduces ATXN2 reporter expression in HEK-293 cells | HEK-293 ATXN2-luciferase reporter, luminescence, 24 h | Potency, µM (highest dose often 57 µM), for inactives: at the highest dose activity change, negative = inhibition, most hits filed as inhibitors | hit rate 0.72% among 360,000 | AID 1745845; also: % is scaled to controls: 0 for no effect and ±100 for the full control effect; nearly all actives have a fitted effect of over 55% in size
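qHTS (up to 57 uM final) was run with 24 h compound exposure of reporter cells at 37 °C. Each well was multiplexed: SteadyGlo luminescence measured ATXN2-luciferase expression after a fluorogenic Gly-Phe-AFC viability readout (25 uM final).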
Gal4-VP16 FLuc – inhibits Gal4-VP16 luciferase reporter, ROR gamma counter-screen; Drosophila S2 Gal4-VP16 UAS-luciferase, luminescence, 20 h; Potency, µM (titrated, usually from 53.6 µM), for inactives: at the top dose activity, negative = inhibition, actives largely listed as inhibitors; hit rate 3.5% among 310,000;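 also: Gal4-VP16 expression switched on by copper sulfate through the metallothionein promoter; % is scaled to controls: 0 for no effect and ±100 for the full control effect; nearly all actives have a fitted effect of over 50% in size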
TGFb inhibitor – TGF-b pathway inhibition; Potency, µM (top dose mostly 46.1 µM), for the others: top-dose activity, negative = inhibition, hits mostly inhibitors; HepG2 CAGA-GFP TGF-b/SMAD3 reporter, GFP fluorescence, 18 h; TGF-beta stimulated, 500 pg/mL final; hit rate 1.2% among 410,000; also: % is scaled to controls: 0 for no effect and ±100 for the full control effect; nearly all actives have a fitted effect of over 65% in size
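HEPG2 CAGA-GFP, 1000 cells/well; 2 h settle, 37 C; cpd via pin tool; TGF-b 500 pg/mL final; 18 h, 37 C; GFP imaging ex488/em500-530; %Activity normalised to -TGF-b and +DMSO controls; CRC fit, curve class.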
ATXN viability – cell viability loss in ATXN counter-screen | S2 cells (HEK-293 line with an ATXN2-luciferase reporter) viability, CellTiter-Fluor protease fluorescence, 24 h | Potency, µM (doses to about 56.7 µM), most hits filed as cytotoxic | hit rate 0.49% among 400,000 | AID 651635; also: nearly all actives have a fitted effect of over 40% in size
RORgamma inh – ROR gamma (mouse) transcription inhibition; hit rate 5.4% among 310,000; Drosophila S2 Gal4-RORgamma UAS-luciferase reporter, 20 h; P51450; Potency, µM (top dose mostly 53.6 µM), without a hit: at the highest dose activity change, negative = inhibition, most hits filed as inhibitors; also: % is scaled to controls: 0 for no effect and ±100 for the full control effect; nearly all actives have a fitted effect of over 60% in size
Target sequence (P51450 whole entry, looked up, the tested form may be a part): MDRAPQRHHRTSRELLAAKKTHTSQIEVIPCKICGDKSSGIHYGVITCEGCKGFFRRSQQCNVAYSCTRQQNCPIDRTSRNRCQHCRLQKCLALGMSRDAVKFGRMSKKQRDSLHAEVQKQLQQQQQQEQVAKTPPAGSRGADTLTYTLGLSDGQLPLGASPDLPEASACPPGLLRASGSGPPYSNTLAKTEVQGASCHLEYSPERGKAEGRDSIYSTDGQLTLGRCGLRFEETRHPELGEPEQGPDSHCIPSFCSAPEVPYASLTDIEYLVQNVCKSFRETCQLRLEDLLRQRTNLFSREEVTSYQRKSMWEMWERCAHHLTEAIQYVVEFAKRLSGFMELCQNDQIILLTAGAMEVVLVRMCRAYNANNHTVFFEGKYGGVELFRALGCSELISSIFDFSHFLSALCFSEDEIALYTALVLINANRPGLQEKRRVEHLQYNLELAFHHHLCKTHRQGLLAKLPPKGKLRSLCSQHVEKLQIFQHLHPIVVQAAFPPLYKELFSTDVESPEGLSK
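Schneider cells (Drosophila), stable Gal4 DBD–ROR gamma + UAS-luc; 1 hr cmpd preincubation; Cu2+ induction 700 uM final; 20 hr ambient; luminescence.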
HepG2 viability – HepG2 cytotoxicity, counter-screen for TGF-b inhibitors; HepG2 CAGA-GFP viability, ATP luminescence, 18 h; Potency, µM (doses to about 46.1 µM), for the others: top-dose activity change, negative = cytotoxicity, most hits filed as cytotoxic; hit rate 0.76% among 410,000; AID 588856
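CellTiter-Glo luminescence gave cytotoxicity after 18 hours at 37 degrees C. The cells were HepG2 CAGA-GFP in 1% FBS DMEM, stimulated with 500 pg/mL TGF-beta after compound addition. %Activity was normalised to no-cell wells (complete cell-killing) and DMSO (no toxicity), and curves were fitted and classified.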
* hit, by the source's call; i = inactive; ? = inconclusive; . = no result given; ! = not active in a repeat; [ ] = dose if it differs, or a comment. Calls follow the shape of the dose curve; as a rule, active = well fitted curve in the direction sought with a large enough effect; inconclusive = small, poorly fitted or top-dose-only effect, or another doubt; inactive = no such curve, though single readings can be large; an effect the other way counts as inactive or inconclusive. Potency is read from the fitted curve at half-maximal effect.

SMILES | ATXN2 expr inh | Gal4-VP16 FLuc | TGFb inhibitor | ATXN viability | RORgamma inh | HepG2 viability
O=C1C(C=Nc2ccccc2O)=C(O)c2ccccc21 | 50.8% | 7.08µM* | -26.9% | i | 3.98µM* | -13.9%
COc1ccc(C2=Nn3c(nnc3-c3ccccc3F)SC2)cc1OC1CCCC1 | -58.0% | . | 12.6µM* | ? | . | -67.4%
Cc1ncc(CO)c(/C=N/NC(=O)c2cc3c(s2)CCCC3)c1O | . | 3.7% | 6.5% | i | 10µM* | -1.8%
O=C(NCCN1CCCC1)c1ccc(Br)cc1 | 16.8% | 8.4% | -3.8% | i | -17.0% | 18.6%
CCN(CC)CCn1c(=N)n(CC(O)COc2cccc(C)c2)c2ccccc21 (stereo not given) | -30.8%[11.3 µM] | ? | ? | ? | -23.2% | -58.7%
CCOc1ccc(CCN2C(=O)C(=O)N([C@@H](Cc3ccccc3)CN3CCC[C@H]3CN3C(=O)C(=O)NC[C@@H]3Cc3ccccc3)C[C@@H]2Cc2ccccc2)cc1 | ? | . | . | 28.2µM* | . | .
CCOC(=O)c1ccc(N2C(=O)c3n[nH]c(-c4cccs4)c3C2c2ccc(C(C)C)cc2)cc1 (stereo not given) | 4.8% | . | ? | i | . | 0.8%
CC(NC(=S)NCCCN1CCOCC1)C12CC3CC(CC(C3)C1)C2 (stereo not given) | -14.5% | ? | 0.2% | i | 10µM* | -10.3%
CCc1ccc(NC(=S)NC(=O)c2c(-c3ccccc3Cl)noc2C)cc1 | 0.9% | ? | 2.9% | i | 2.51µM* | 28.1%
Cc1ccc(C)c(NC(=O)Cn2cc(S(=O)(=O)c3ccc(F)cc3)c(=O)c3cc(F)ccc32)c1 | 3.7% | . | 32.3% | i | . | -0.2%
CCc1ccc(C2c3c(n[nH]c3C)C(=O)N2c2ccc(C)cc2)cc1 (stereo not given) | 10.2% | . | ? | ? | . | -64.1%
OC(c1ccc(F)cc1)c1ncc(-c2ccc(Oc3ccccc3)cc2)[nH]1 (stereo not given) | -14.6% | . | ? | ? | . | 15.8µM*
CC(C)CNC(=S)N1CCN(C(c2ccccc2)c2ccccc2)CC1 | 2.7% | ? | 2.0% | i | 12.6µM* | 9.8%
N#CC1=C(S)N(c2ccccc2)C(c2cccs2)NC1=O (stereo not given) | -20.3% | -7.5% | ? | ? | -10.6% | -10.6%
C=CCn1c(-c2ccc(F)cc2)n[nH]c1=S | -9.9% | ? | -4.2% | i | 7.94µM* | -35.6%
CCC(=O)N1CCc2cc(CNC(=O)Cc3ccc(OC)c(OC)c3)ccc21 | . | . | 0.1% | . | . | -8.6%
COc1ccc(C(NC(=O)COc2ccc(C#N)cc2)c2ccc(OC)cc2)cc1 | . | . | -0.8% | . | . | 1.3%
Cc1cc(C(=O)N/N=C/c2cn[nH]c2-c2ccccc2)cs1 | 17.7% | 15.0% | 8.7% | i | -1.9% | 9.5%
O=C(CSc1nnc(-c2ccccc2)c(-c2ccccc2)n1)N1CCc2ccccc21 | -1.8% | 5.2% | -1.7% | i | 3.16µM* | -1.8%
CCn1c(CNC(=O)COc2ccc(C(C)C)cc2)nnc1SCC(=O)Nc1ccccc1C(C)C | -25.8% | 20µM* | -29.2% | i | 30.5% | -29.9%
COc1ccc(CNC(=O)CS(=O)Cc2nc(-c3ccc(C)cc3)oc2C)cc1 (stereo not given) | -0.5% | 1.3% | ? | . | 12.6µM* | -19.1%
O=Cc1ccc2[nH]ccc2c1 | . | . | -29.5% | . | . | -11.8%
O=C(Nc1cccc(Cl)c1)c1cccc(Oc2ccc([N+](=O)[O-])cc2Cl)c1 | . | -10.6% | 15.8µM* | ? | ? | -29.2%
CCOC(=O)c1ccccc1NC(=O)c1cn(CC)c2nc(C)ccc2c1=O | -1.7% | ? | 5.2% | i | 11.2µM* | -41.7%
CN1C(=O)c2c(sc3c2CCCC3)NC1c1ccccc1O (stereo not given) | . | ? | . | . | 39.6% | .
SMILES | ATXN2 expr inh | Gal4-VP16 FLuc | TGFb inhibitor | ATXN viability | RORgamma inh | HepG2 viability
Cc1cc(=O)oc2cc(Oc3ccc([N+](=O)[O-])cc3[N+](=O)[O-])ccc12 | 0.6% | -79.5% | 3.3% | ? | 11.2µM* | -3.4%
CCOc1ccc(-c2cn3c(n2)sc2cc(C(=O)NC(C)C45CC6CC(CC(C6)C4)C5)ccc23)cc1 (stereo not given) | . | . | -14.1% | . | . | -30.0%
Cc1cc2c([nH]c3ccccc32)c2c1OC(C)(C)C=C2 | 24.6% | 2.8% | ? | i | -18.9% | -60.8%
CC1CN(S(=O)(=O)c2ccc(C(=O)Nc3nnc(-c4ccccn4)o3)cc2)CC(C)O1 (stereo not given) | 3.9% | ? | -10.0% | i | ? | 0.3%
CCCCCCn1c(-c2cccs2)n[nH]c1=S | 0.2% | ? | -20.7% | i | 2µM* | -34.8%
Cn1ccc(C(=O)NC(=S)N2CCSCC2)n1 | 13.4% | -10.2% | 6.2% | i | 11.2µM* | 0.9%
C=CCn1c(-c2ccccc2)n[nH]c1=S | 1.0% | -0.3% | 0.0% | i | ? | 8.1%
Cc1cc(C(=O)NNC(=O)c2c(-c3c(Cl)cccc3Cl)noc2C)no1 | 4.3% | 0.2% | -5.8% | i | -27.7% | 0.0%
COc1cccc(OCc2nc3ccccc3n2CCOc2ccc(C)cc2)c1 | -21.7% | . | ? | i | . | -28.5%
O=C(N/N=C1/CC2CCC1C2)c1cc2ccccc2cc1O (stereo not given) | -25.8% | 0.794µM* | 0.0% | i | 0.891µM* | -9.6%
Cc1ccccc1CNC(=O)C1CCN(c2nnc(C)c3c(C)n(-c4ccccc4)nc23)CC1 | . | . | 0.0% | . | . | 2.1%
COc1ccc2c(c1)CC/C(=C/c1ccccn1)C2=O | 5.4% | -6.8% | ? | i | -42.4% | -38.6%
COc1ccc(C(=O)CSc2nnc3ccc(-c4ccccn4)nn23)cc1 | 2.5% | -13.9%[10 µM] | -1.1% | i | 2.9% | -24.2%
Cn1c(-c2ccccc2)c(O)c(=O)c2ccccc21 | . | 0.5%[10 µM] | . | . | -8.8%[10 µM] | .
Cc1scc(C(=O)NNC(=S)NCC2CCCO2)c1C (stereo not given) | 5.4% | -24.1% | -10.7% | i | 4.47µM* | -12.2%
CC(C)Oc1ccc(C(=O)NCC2Cc3cc(Cl)cc(-c4ncccn4)c3O2)cc1 (stereo not given) | . | . | . | i | . | .
O=C(N/N=C/c1ccco1)c1cccc(N2CCCC2=O)c1 | 15.3% | 1.4% | 17.2% | i | ? | 1.6%
Cc1ccc2nccc(/C=C/c3ccc(N(C)C)cc3)c2c1 | . | . | 1.4% | . | . | -23.7%
CC(=O)N1N=C(c2ccc([N+](=O)[O-])cc2)CC1c1ccccc1Cl (stereo not given) | -14.7% | 0.8% | -15.7% | i | 12.1% | -17.3%
Cn1c(=O)c2c(SCC(=O)NCc3ccco3)nc(-c3ccccc3)nc2n(C)c1=O | 0.7% | . | 26.5% | i | . | -2.8%
S=C(NCCc1ccccc1)Nc1ccccn1 | 68.5% | 3.16µM* | -6.9% | i | 1.12µM* | -17.8%
COCCCNC(=S)NNC(=O)C1CC1c1ccc(C(C)(C)C)cc1 (stereo not given) | . | -13.0% | -9.2% | i | 4.47µM* | -1.5%
COc1ccccc1CNC(=S)NCc1ccc(Cl)cc1 | ? | 7.08µM* | ? | i | 3.98µM* | -39.2%
